Test results as given in publication PMC7819943, “Rice protein-binding microarrays: a tool to detect cis-acting elements near promoter regions in rice”.
Whole data set: some 68,000 sequences, median “fluorescence intensity (a.u.)” near 9,100, cut for the highest 2% near 16,000. The sample holds the highest values, similar sequences and a random draw of the others, so the mix is not that of the screen.

These sequences were tested against OsWRKY34 (Oryza sativa, UniProt Q0JBA9 1-250) (assay: protein-binding microarray (RPBM); PBS, 2% BSA, 51.3 ng/ul salmon testes DNA, 50 uM zinc acetate, 200 nM TF, 25 C, 1 h; high values mean tight binding). Conditions: protein: recombinant; tags: N-terminal polyhistidine and DsRed monomer fusion (pET32a); label: CyDye5-dUTP incorporated in the synthesized complementary strand; 3' TTTTT single-stranded linker to array surface; dsDNA, one strand shown.
Chain of OsWRKY34 (Q0JBA9 entry or part of it): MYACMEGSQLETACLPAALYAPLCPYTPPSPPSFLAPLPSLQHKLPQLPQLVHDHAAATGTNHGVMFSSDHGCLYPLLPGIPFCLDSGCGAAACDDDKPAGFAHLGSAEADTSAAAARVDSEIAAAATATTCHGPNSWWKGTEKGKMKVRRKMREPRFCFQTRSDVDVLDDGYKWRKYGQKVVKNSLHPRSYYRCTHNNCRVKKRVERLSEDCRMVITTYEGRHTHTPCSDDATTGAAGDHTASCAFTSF
Outline: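 In PBS with 2% BSA, salmon testes DNA and 50 µM zinc acetate, 200 nM protein was incubated on a custom Agilent array at 25 °C for 1 h and then washed off. The array had been made double-stranded by primer extension with Cy5-dUTP and blocked with 2% BSA. The proteins were transcription factors fused N-terminally to polyhistidine and DsRed, expressed in E. coli BL21-CodonPlus and purified on Ni–NTA. The binding signal is per-feature fluorescence intensity (arbitrary units) from an Axon 4000B scanner.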

Sequence	binding signal
GGCTCAACAAATAATGTGAAGATCTCTCATTTTCATTTTCCGGAGTCACCTAGTGCAG	8050 fluorescence intensity (a.u.)
ATACTCCCTTCGTTTCGAAATGTTTGACGCCGTTGACTTTCGGAGTCACCTAGTGCAG	14300 fluorescence intensity (a.u.)
GAGTTTTCCGTGTGGAGGGTGTGGATTTTTTCGTGTGTTCCGGAGTCACCTAGTGCAG	15500 fluorescence intensity (a.u.)
ATCACCGTCCCCGCTGCCGCCACCCGCCACTGCCGCAGCGCGGAGTCACCTAGTGCAG	10800 fluorescence intensity (a.u.)
CCCTCGTCTTCTTCTCCACGCGACGCCGGTCAAAGTTTGACGGAGTCACCTAGTGCAG	10700 fluorescence intensity (a.u.)
AAACACCAGCGCGGCCCTCGCCCTCGCCGTCGCCATTTCCCGGAGTCACCTAGTGCAG	8520 fluorescence intensity (a.u.)
GTTGCAGGGTGGGGATTGTTAAATTTATTGTTTGGCTGGACGGAGTCACCTAGTGCAG	16600 fluorescence intensity (a.u.)
GCTTGCTTGCTTGTTGCTTCCATTCCATTCCATTCCACACCGGAGTCACCTAGTGCAG	10400 fluorescence intensity (a.u.)
CAGACTTTTCAGCTTCGGTTTCCCTTGTTTCTGATCTTTCCGGAGTCACCTAGTGCAG	8440 fluorescence intensity (a.u.)
ATAGCACCTCGAAACACCAAACTATTGCTATTAACATTTTCGGAGTCACCTAGTGCAG	9650 fluorescence intensity (a.u.)
TAATTTTACTCGATACTCTATGTACCCCTGAAATTTCGCTCGGAGTCACCTAGTGCAG	9560 fluorescence intensity (a.u.)
CTCCGTCCCTCCGTACCAGTTTAAATGCAGCCGTGGATTCCGGAGTCACCTAGTGCAG	8360 fluorescence intensity (a.u.)
GTATGACGCCGTTGACTTTTTGGCCAACGTTTGACCATTCCGGAGTCACCTAGTGCAG	41500 fluorescence intensity (a.u.)
CCCTAAATATTTGACACCGTTGACTTTTTTAAATATGTTTCGGAGTCACCTAGTGCAG	39600 fluorescence intensity (a.u.)
GAGGTTGTTTTGTCGTCTAGCAAGTGTGTGTCGGGTGGCGCGGAGTCACCTAGTGCAG	9220 fluorescence intensity (a.u.)
GTACACCGAAAGAAACCAACTCGTGTCCATCCATCCGTCTCGGAGTCACCTAGTGCAG	8070 fluorescence intensity (a.u.)
TTTAAATGTATCATGTCATTGACTTTTTTATAATATTTGACGGAGTCACCTAGTGCAG	8120 fluorescence intensity (a.u.)
ATATTTGACGACGTTGATTTTTTTTAAATATGTTTGACCGCGGAGTCACCTAGTGCAG	9090 fluorescence intensity (a.u.)
ACCATCTCTCTCTCTCTCTCTGCATGCATATCTTCTCCTCCGGAGTCACCTAGTGCAG	14300 fluorescence intensity (a.u.)
AGTCAATATCTTGCTTTGATACCTTTTTTTTTGCATTTTTCGGAGTCACCTAGTGCAG	8050 fluorescence intensity (a.u.)
GGTGGGCCGGGCTTTGCTTTTGCTTTAAACATTTGCGTGGCGGAGTCACCTAGTGCAG	8680 fluorescence intensity (a.u.)

Sequence	binding signal
GCCTGTTTCTCCTTCGGCTGATGATATCTGTGCTGTTTTTCGGAGTCACCTAGTGCAG	8550 fluorescence intensity (a.u.)
GCCGCATGGTGGTGCTGGTTGGGGTGGTGGTGGTGGCGGCCGGAGTCACCTAGTGCAG	14800 fluorescence intensity (a.u.)
CTTTCTTTGACTGTTGCCTTTTATTTTGTGCAGGTTGTATCGGAGTCACCTAGTGCAG	11300 fluorescence intensity (a.u.)
CCTTAATGCTCGAGATATACTAATACTACTCCCTTTGTTTCGGAGTCACCTAGTGCAG	10400 fluorescence intensity (a.u.)
GTACGTACAACATTGTGTATCTGTTTTGTAAGTTATTAACCGGAGTCACCTAGTGCAG	9710 fluorescence intensity (a.u.)
CCCTTTACTTGATTTTCTGCTGGTTGGTTTATCTTTTATTCGGAGTCACCTAGTGCAG	19600 fluorescence intensity (a.u.)
TTTTCTCTCCTGTTTTGGGAGGGTTTTCCACGTTAAATCTCGGAGTCACCTAGTGCAG	8230 fluorescence intensity (a.u.)
ATGACATACTAATAGATGATACTATTGACTTTTTTTCTATCGGAGTCACCTAGTGCAG	9980 fluorescence intensity (a.u.)
GAGAAGAGGAGAGAGAGTGAGAGTGGGCGACAATTTTATCCGGAGTCACCTAGTGCAG	64200 fluorescence intensity (a.u.)
GCACACCCTCGCTCTGACGACCCTGTCACGTTGAGCTACGCGGAGTCACCTAGTGCAG	8240 fluorescence intensity (a.u.)
CCGCTACAACACTCAACACCATACCACATGTCATCTCCGTCGGAGTCACCTAGTGCAG	8060 fluorescence intensity (a.u.)
ATCAGCCTCATGCCCTTGTAGTCCATCGATCTGTCAGATCCGGAGTCACCTAGTGCAG	13300 fluorescence intensity (a.u.)
ATTTTTGACGCCGTTGACTTTTTTTAAATATGTTTGACCGCGGAGTCACCTAGTGCAG	46900 fluorescence intensity (a.u.)
CCATTCCGCCCACTAGCTTTCTCTCTCTATTTTCTTTTTCCGGAGTCACCTAGTGCAG	16800 fluorescence intensity (a.u.)
GCCAACCGCATGCCGTCCCCGATGCCGCCCGCCGTCAACCCGGAGTCACCTAGTGCAG	8290 fluorescence intensity (a.u.)
GTAGTTTTTTTCCTAGTTTCAGTTTTTGTTTTGCTTTTTTCGGAGTCACCTAGTGCAG	11200 fluorescence intensity (a.u.)
CTTAGCTCGTATGTAGACTTTTGATGGCTTAATCCTATTTCGGAGTCACCTAGTGCAG	8550 fluorescence intensity (a.u.)
TTAGTACTATTAATTTGGTGGGGTTGGGTGGGTGCTGTAACGGAGTCACCTAGTGCAG	16700 fluorescence intensity (a.u.)
ATATTCTCATTTTCAGTCTGTTGCACTAATTTTGCTATTTCGGAGTCACCTAGTGCAG	12800 fluorescence intensity (a.u.)
AAAATAACTTACGGGGTGGAATGTCAAACTTCAAGTGACTCGGAGTCACCTAGTGCAG	8470 fluorescence intensity (a.u.)
GGTAGATTATATTAGGTTTTTCTTCGTGTTGTATTCACGACGGAGTCACCTAGTGCAG	8720 fluorescence intensity (a.u.)
